Assay results taken from PubChem BioAssay AID588342 (National Center for Advancing Translational Sciences (NCATS), 2011).
Out of some 360,000 compounds screened, about 25,000 (6.9%) were called active. Entries that show only a call come without a potency. Not shown: some 9% with an inconclusive outcome. The call rests on the fitted dose curve; in most records, active means well fitted inhibition curve with a large enough effect; inconclusive means small, poorly fitted or top-dose-only effect; inactive means flat fitted curve, though single readings scatter. Only a selection was taken, and actives are over-represented in it overall.

Biological target: Luciferin 4-monooxygenase (Photinus pyralis) (UniProt P08659)
Sequence (P08659 whole entry, looked up): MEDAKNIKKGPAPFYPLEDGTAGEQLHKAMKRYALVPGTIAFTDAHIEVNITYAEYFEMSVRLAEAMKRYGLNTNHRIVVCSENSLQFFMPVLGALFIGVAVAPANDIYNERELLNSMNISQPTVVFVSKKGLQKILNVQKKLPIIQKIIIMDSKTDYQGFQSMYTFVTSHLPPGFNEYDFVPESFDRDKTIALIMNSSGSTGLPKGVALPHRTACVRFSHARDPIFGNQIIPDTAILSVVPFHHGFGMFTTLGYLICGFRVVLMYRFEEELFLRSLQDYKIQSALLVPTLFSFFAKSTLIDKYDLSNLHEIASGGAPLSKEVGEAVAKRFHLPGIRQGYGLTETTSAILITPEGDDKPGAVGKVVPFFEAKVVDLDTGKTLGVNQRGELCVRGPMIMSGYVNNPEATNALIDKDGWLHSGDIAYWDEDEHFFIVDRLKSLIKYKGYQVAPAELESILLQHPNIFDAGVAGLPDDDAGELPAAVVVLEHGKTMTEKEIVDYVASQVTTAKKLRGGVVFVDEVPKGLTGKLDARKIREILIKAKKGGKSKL
Assay: qHTS profiling assay for firefly luciferase inhibitor/activator using purifed enzyme and Km concentrations of substrates (counterscreen for miR-21 project); further: nearly all actives have a fitted effect of over 55% in size
Details: purified FLuc, luminescence inhibition; series mostly up to 57.5 µM
Method in brief: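 Biochemical qHTS of compounds, final roughly 60 µM downward over six points, against 10 nM purified firefly luciferase using Km concentrations of substrates (10 uM D-luciferin, 10 uM ATP) in Tris acetate pH 7.5 buffer; luminescence output.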
Potency means the concentration at half of the fitted maximal effect.

| SMILES | Potency |
| --- | --- |
| COCCN(C(=O)c1ccco1)c1nnc(-c2ccc(OC)cc2)s1 | 21.3 µM (active) |
| COc1ccc(-n2cnc3cc(NCc4ccco4)ccc32)cc1 | 7.57 µM (active) |
| Nc1ccc2nn(-c3ccc(Cl)cc3)nc2c1 | 0.757 µM (active) |
| Cc1ccccc1NC(=S)NC(=O)Cc1ccc(Cl)cc1 | inactive |
| CCCOc1cccc(C(=O)NCCCNC(=O)c2cccnc2)c1 | inactive |
| CNC(=O)c1nnn(-c2ccccc2)c1C(=O)NC | inactive |
| CCN1CCN(Cc2c(O)ccc3oc(C)c(C(=O)Nc4ccc(C)cc4C)c23)CC1 | inactive |
| O=[N+]([O-])c1ccc(N/N=C/c2ccccc2)cc1 | 19 µM (active) |
| Cc1ccnc(NC(=O)c2ccc(NC(=O)c3ccco3)cc2)c1 | 10.7 µM (active) |
| COc1ccc(OCCCC(=O)NCCc2ccccc2)cc1 | inactive |
| CCn1c(CNC(=O)C23CC4CC(CC(C4)C2)C3)nnc1SCC(=O)Nc1ccc(OC)cc1 | inactive |
| Cc1cc(C)cc(OCC(=O)NNC(=O)c2cc3ccccc3oc2=O)c1 | inactive |
| COc1cc(C(=O)NCC(c2ccc(Cl)cc2)N2CCOCC2)cc(OC)c1OC (stereo not drawn) | inactive |
| CC(=O)c1ccc(NC(=O)CSc2nnc(NC(=O)Nc3ccccc3)s2)cc1 | 0.478 µM (active) |
| CCn1c(=O)cc(OCC(=O)Nc2cc(Cl)c(OC)cc2OC)c2ccccc21 | inactive |
| Cc1cccc(C(=O)c2cccc(C)c2)c1 | inactive |
| O=C(NC1CCCC1)C(NS(=O)(=O)c1ccc(Br)s1)c1ccccc1 (stereo not drawn) | inactive |
| Cc1ccc(-n2ncc(C(=O)N(C)Cc3ccccc3)c2-n2cccc2)cc1 | inactive |
| CCc1nccn1S(=O)(=O)c1cc(Br)ccc1Br | inactive |
| O=C(Nc1nncs1)c1cccc(S(=O)(=O)N2CCCCC2)c1 | inactive |
| c1ccc(CNc2ncnc3[nH]ncc23)cc1 | inactive |
| COc1cccc(C2Nc3cccc4cccc(c34)N2)c1 | 26.9 µM (active) |
| CCc1ccc(NC(=O)Cn2ncn3c(cc4ccccc43)c2=O)cc1 | inactive |
| CCNC(=O)CC1C(=O)N(c2ccc(F)cc2)C(=O)N1Cc1ccc(C)cc1 (stereo not drawn) | inactive |
| Cc1ccc(OCC(=O)Nc2ccc3oc(=O)ccc3c2)cc1C | inactive |
| Cc1ccc(C(=O)N/N=C/c2sc(=O)n(Cc3cccc(C(=O)O)c3)c2Cl)cc1 | 16.9 µM (active) |

| SMILES | Potency |
| --- | --- |
| O=C(Nc1ccccc1Cl)Nc1cccc2cccnc12 | 12 µM (active) |
| CCOc1ccccc1NC(=O)Cn1c(=O)n(Cc2ccccc2)c(=O)c2c(C)c(C(=O)N(C)C)sc21 | inactive |
| O=C(Nc1ccc(F)cc1)C(=O)c1cn(CC(=O)N2CCOCC2)c2ccccc12 | 2.69 µM (active) |
| Cc1ccsc1/C=C1\SC(N2CCOCC2)=NC1=O | 10.7 µM (active) |
| Cc1ccc(OC(=O)CSc2nnc(-c3cccs3)o2)cc1 | inactive |
| CC(C)c1ccc(C(=O)NCCCc2ccccc2)cc1 | 10.7 µM (active) |
| Cc1cccc(NC(=O)CN(c2ccc(C(C)C)cc2)S(=O)(=O)c2c(C)nn(C)c2C)c1C | inactive |
| COCCNC(=O)c1ccc2c(c1)N(Cc1cccc(Cl)c1)C(=O)c1ccccc1S2(=O)=O | inactive |
| COC(=O)c1cc(NC(=O)c2sc3ccccc3c2Cl)cc(C(=O)OC)c1 | inactive |
| COc1cccc(C2C(C(=O)Nc3ccc(C)cc3C)=C(C)Nc3c(C(=O)Nc4ccccc4)cnn32)c1 (stereo not drawn) | inactive |
| COc1cccc2cc(C(N)=O)/c(=N\NC(=O)c3ccccc3)oc12 | 1.69 µM (active) |
| CCOC(=O)Cc1ccc(NC(=O)Nc2c[nH]c(=O)[nH]c2=O)cc1 | inactive |
| CCN1CCN(c2ncc3c(n2)CC(c2ccccc2O)CC3=O)CC1 (stereo not drawn) | inactive |
| O=C(/C=C/c1ccccc1)N1CCN(Cc2cc(=O)n3nc(-c4ccccc4F)sc3n2)CC1 | inactive |
| CC(C)=C1SC(N2CCN(c3cccc(C)c3)CC2)=NC1=O | inactive |
| O=C(O/N=C(/c1ccccc1)c1ccncc1)c1ccccc1[N+](=O)[O-] | inactive |
| CC1=C(c2ccc(C)c(C)c2)S(=O)(=O)NC1=NCc1ccccc1Cl | inactive |
| CCOc1ccc(CNC(=O)C2CCCN(S(=O)(=O)N(CC)c3ccc(OCC)cc3)C2)cc1 (stereo not drawn) | inactive |
| CC(=O)Nc1ccc(NC(=O)[C@@H](NC(=O)c2cccc(C)c2)C(C)C)cc1 | inactive |
| O=S(=O)(Cc1nnnn1-c1ccc(Br)cc1)c1ccc(F)cc1 | inactive |
| c1csc(-c2nnc(COc3ncnc4sccc34)o2)c1 | inactive |
| Cc1ccc(S(=O)(=O)N(C)C)cc1NC(=O)CN1c2cccc3cccc(c23)S1(=O)=O | inactive |
| COc1ccc(Cn2ccc3nc(C)c(C(=O)Nc4ccc(C)c(F)c4)cc3c2=O)cc1 | inactive |
| CCCNC(=O)c1ccc2c(c1)ncn2-c1ccc(C)cc1C | inactive |
| Cc1nn(-c2nc(-c3ccccc3)cc(C(F)(F)F)n2)c(C)c1Cl | inactive |
| CN(C)S(=O)(=O)c1cccc(NC(=S)N/N=C/C(=O)c2ccccc2)c1 | inactive |

| SMILES | Potency |
| --- | --- |
| O=C(Nc1ccc2c(c1)CCC2)c1cccc(S(=O)(=O)Nc2ccccc2Cl)c1 | 21.3 µM (active) |
| FC(F)(F)Oc1ccc(-c2cn3cccnc3n2)cc1 | 6.01 µM (active) |
| N/C(=N\OC(=O)c1cc(-c2ccccc2)nc2ccccc12)c1ccncc1 | 21.3 µM (active) |
| COc1ccc(C)cc1Nc1nc2ccccc2c2nnc(C)n12 | inactive |
| CC(C)Nc1ccc(-n2nc3ccccc3[n+]2[O-])cc1 | 1.9 µM (active) |
| S=c1[nH]nc(-c2cc(-c3ccccc3)n[nH]2)n1/N=C/c1c2ccccc2cc2ccccc12 | inactive |
| CC(=O)Nc1ccc(NC(=O)CCN2C(=O)C3CC=CCC3C2=O)cc1 (stereo not drawn) | inactive |
| CCOC(=O)c1c(C)[nH]c(C)c1S(=O)(=O)N(C)CC(=O)N1CCN(c2ccccc2)CC1 | inactive |
| CN(C)C(CNC(=O)c1cccc(C#N)c1)c1ccco1 (stereo not drawn) | inactive |
| CCC(=O)N1CCc2cc(CNS(=O)(=O)c3ccc(Br)s3)ccc21 | inactive |
| COc1ccccc1CNCc1ccc(C(=O)O)s1 | inactive |
| CCn1c(SCC(=O)NCC2CCCO2)nc2ccccc21 (stereo not drawn) | inactive |
| Cc1ccc(S(=O)(=O)NNC(=S)NC(C)(C)C)cc1 | inactive |
| CC(C)(C)OC(=O)N1CCC(C(=O)NNC(=O)c2ccc(Cl)cc2Cl)CC1 | inactive |
| CCN(CC)CCNC(=O)Cn1ncc2c3ccccc3n(Cc3ccccc3C)c2c1=O | inactive |
| COc1ccc2c(c1)c(=O)c(C(=O)c1ccccc1)cn2CC(=O)Nc1ccc2c(c1)OCCO2 | inactive |
| COc1cc(C(CC(=O)NCCC(C)C)N2Cc3ccccc3C2=O)cc(OC)c1OC (stereo not drawn) | inactive |
| CC(C)(C)c1nc2ccccc2c(=O)n1N1C(=O)c2ccccc2C1=O | inactive |
| O=C(CCN1C(=O)/C(=C/c2cccs2)SC1=S)NNC(=O)c1cccc(O)c1 | inactive |
| COc1ccc(NC(=O)c2cc(-c3cc(OC)c(OC)c(OC)c3)nc3ccccc23)c(OC)c1 | inactive |
| CCC(=O)N1CCc2cc(Br)cc(S(=O)(=O)CCC(=O)NCc3ccccc3OC)c21 | inactive |
| N#Cc1nc(/C=C/c2ccc(F)cc2)oc1NCc1ccc(F)cc1 | inactive |
| Cc1ccc(S(=O)(=O)n2nc(C)c(S(=O)(=O)N3CCCCCC3)c2C)cc1 | inactive |
| COc1ccc(OC)c(/C=C/C(=O)c2ccc3c(c2)OCO3)c1 | 4.78 µM (active) |
| O=C(CSc1ncn[nH]1)Nc1nc(-c2cccc([N+](=O)[O-])c2)cs1 | inactive |
| COc1cc2cc(C(=O)N/N=C/c3cccc(OC)c3OC)[nH]c2cc1OC | 16.9 µM (active) |

| SMILES | Potency |
| --- | --- |
| O=S(=O)(Cc1nnnn1-c1ccccc1)c1ccccc1 | inactive |
| COC(=O)C1CCN(C(=O)c2ccc3oc(Cc4ccc(Cl)cc4)nc3c2)CC1 | inactive |
| Fc1ccc(CSc2nc(NCc3ccccc3)c3ccccc3n2)cc1 | inactive |
| O=C(Nc1ccccc1Cl)O/N=C(/c1ccccc1)c1ccccn1 | inactive |
| COc1ccc(C(=O)Nc2nc(-c3ccc(OC)cc3)c(-c3ccc([N+](=O)[O-])cc3)s2)cc1 | inactive |
| C/C(=N\O)C1(C)N(O)C(C)(C)C(c2ccc(Br)cc2)=[N+]1[O-] (stereo not drawn) | inactive |
| Cc1ccc(Nc2ccc3cc(S(=O)(=O)N4CCCCC4)ccc3n2)cc1F | inactive |
| O=C(O)c1ccccc1NC(=O)c1ccccc1-c1ccccc1C(=O)O | inactive |
| COc1ccc(N2CCN(c3cc(C)nc4nncn34)CC2)cc1 | inactive |
| CCc1ccc(NC(=O)c2nn(-c3ccc(C)cc3)c(=O)n(C)c2=O)cc1 | inactive |
| Cn1cnnc1SCC(=O)Nc1ccc(N2CCOCC2)cc1 | inactive |
| COc1cccc(CNC(=O)Cc2csc(Nc3nc(=S)[nH]c4ccccc34)n2)c1 | inactive |
| COc1ccc2c(CNCCc3ccccc3C)c(C(=O)O)n(Cc3ccccc3C)c2c1 | inactive |
| O=C(NCc1ccccc1)C1CCN(S(=O)(=O)c2ccc3[nH]c(=O)ccc3c2)CC1 | inactive |
| O=C(Nc1ccc2c(c1)OCCO2)c1ccoc1 | 21.3 µM (active) |
| Fc1ccc(CN2CCc3nc(Nc4ccccc4)ncc3C2)cc1F | inactive |
| O=[N+]([O-])c1cc(S(=O)(=O)NCCc2ccccn2)ccc1Cl | inactive |
| COc1cccc(-c2n[nH]c3c2C(c2cccc(O)c2)N(C)C3=O)c1 (stereo not drawn) | inactive |
| O=C(c1ccc2c(c1)N(Cc1ccccc1)C(=O)c1ccccc1S2(=O)=O)N1CCC(Cc2ccccc2)CC1 | inactive |
| Cc1cc(C)c(S(=O)(=O)N2CCC(C(=O)OCc3c(C)noc3C)CC2)c(C)c1 | inactive |
| Cc1ccc(/C=N/NC(=O)Cn2ccc(C(F)(F)F)n2)o1 | inactive |
| O=C(COC(=O)c1ccccn1)NNC(=O)c1ccc([N+](=O)[O-])cc1 | inactive |
| COc1ccc(C(C#N)Nc2ccccc2C)cc1 (stereo not drawn) | inactive |
| CCCC(=O)N1c2ccc(-c3csc(N)n3)cc2CC1C (stereo not drawn) | 7.57 µM (active) |
| Cc1ccc(CNC(=O)CCNS(=O)(=O)c2ccc3c(c2)oc(=O)n3C)cc1 | inactive |
